This passage reports inhibition results from PubChem BioAssay AID1986 (Sanford-Burnham Center for Chemical Genomics, 2009).

This experiment in a line: inhibitors of HIV fusion peptide binding, primary screen, biochemical, uHTS, fluorescence dequenching (AID 1986). The note with it: cell-free peptide binding, 30 min, stronger effect = higher value.
The mark [1] stands for this setting: measured here: repeat confirmation average inhibition, at 18.6 µM.

The structures appear in SMILES notation. About 890 (0.31%) of roughly 290,000 compounds were called active. Rule as the data show it: active = inhibition mostly above about 52% (no sharp cut-off); inactive = mostly below about 76%. Only a selection was taken, and actives are over-represented in it overall.

For `CC(=O)N1CC=C2C(C#N)=C(N)C(C#N)(C#N)[C@H](c3ccoc3)[C@H]2C1`, the inhibition (at 20 µM) was 29% (inactive).
The same measure, in the same setting: as for `O=C(O)c1cccc(-n2cccc2C=C2C(=O)c3ccccc3C2=O)c1`, the figure is 30.1% (inactive).
Regarding `N#Cc1cc(C(=O)c2ccccc2O)cn(-c2nccs2)c1=O`, the inhibition by setting is: (at 20 µM) 52.8% (active); under setting [1], 99.4%.
`COc1cc(/C=N\Nc2ccc([N+](=O)[O-])cc2)ccc1OCC(=O)Nc1ccc(C)c(C)c1`: the inhibition (at 20 µM) is 27.8% (inactive).
Same read-out and setting: as for `CC(Oc1ccccc1)C(=O)Nc1oc(-c2ccco2)c(-c2ccco2)c1C#N` (stereo not given), the figure is 76.1% (active).
With `O=C(/C=C/c1ccco1)Nc1cccc(C(=O)Nc2ccccc2C(=O)O)c1`, the inhibition (at 20 µM) is 58.9% (inactive) and the inhibition under setting [1] came out at 49.8%.
Consider `Cc1ccc(NC(=O)c2cc([N+](=O)[O-])ccc2NCc2cccnc2)cc1`, for which the inhibition (at 20 µM) is -0.6% (inactive).
On the same count and under the same terms, as for `COc1ccc(S(=O)(=O)Nc2cccc(S(=O)(=O)N3CCCCCC3)c2)cc1`, the figure is 2.5% (inactive); as for `CCCCNC(=O)O/N=C(\N)CS(=O)(=O)C(C)(C)C`, -2.3% (inactive).
On the same count and under the same terms, next, `CC(=O)NS(=O)(=O)c1ccc(N=c2ssc3c2-c2cc(C)ccc2NC3(C)C)cc1`: 46.9% (inactive); `Clc1ccccc1OCCN1CCC(Cc2ccccc2)CC1`: -0.6% (inactive).
The same measure, in the same setting: as for `Oc1ccccc1/C=N/n1c(-c2ccccc2)n[nH]c1=S`, the figure is 0.3% (inactive).
For `Cc1[nH]c2ccccc2c1/C=C/c1cc[n+](C)cc1`, where the note is “at 20 µM”, the inhibition was 144% (inactive).
For `COc1cccc(/C=N/NC(=O)c2oc3nc(-c4ccccc4)cc(-c4ccco4)c3c2N)c1`, the inhibition was 54.2% (active) (at 20 µM) and 55.5% under setting [1].
On to `CN(C)c1ccc(/C=C2\SC(=O)N(CC(O)Cn3c4ccccc4c4ccccc43)C2=O)cc1` (stereo not given), for which the inhibition (at 20 µM) is 120% (active).
With `O=C1CC(c2ccccc2)=NN1c1nc(-c2ccccc2)cs1`, the inhibition (at 20 µM) is 58% (active).
Same read-out and setting: next, `CCc1nnc(NC(=O)c2ccc(OCc3c(C)noc3C)c(OC)c2)s1`: 0.8% (inactive); `COc1ccc(N(CC(=O)N2CCc3ccccc3C2)S(C)(=O)=O)cc1`: -1.6% (inactive).
Take `Cc1ccc(C)c(N2C(=N)S/C(=C\c3ccc(-c4ccccc4C(=O)O)o3)C2=O)c1`: the inhibition by setting is: (at 20 µM) 52.1% (inactive); under setting [1], 18.9%.
Taken in the same sequence, the figures for `Cc1ccccc1NC(=O)CN1C(=O)S/C(=C\c2ccc(-c3cc(C(=O)O)ccc3C)o2)C1=O` were 69.3% (inactive) and 19.9%.
On to `O=C(O)C(c1ccccc1)N1C(=O)/C(=C\c2ccc(-c3ccccc3Cl)o2)SC1=S` (stereo not given), for which the inhibition (at 20 µM) is 94.5% (active) and the inhibition under setting [1] was 110%.
Take `O=C(O)CN1C(=O)/C(=C\c2ccccc2OCc2ccc(F)cc2)SC1=S`: the inhibition (at 20 µM) is 60.3% (inactive) and the inhibition under setting [1] came to 36.9%.
`O=C(NCc1ccco1)C12CN(Cc3ccccc3)CC1C(c1cccc([N+](=O)[O-])c1)=NO2` (stereo not given): the inhibition (at 20 µM) was 0.7% (inactive).
The same measure, in the same setting: next, `Cc1cc(/C=C\c2ccccc2)nc2ccccc12`: 1.2% (inactive).
`COc1ccccc1C(=O)Nc1ccc(C2=NNC(=O)CC2C)cc1` (stereo not given): the inhibition (at 20 µM) is 1.5% (inactive).
Still for that read-out and setting: next, `NC(=O)c1c(Nc2nc3c(F)cccc3s2)sc2c1CCCC2`: 59.5% (active); `COc1ccc(OC)c(-n2c(=S)[nH]c3cc(C(=O)N4CCC(C(N)=O)CC4)ccc3c2=O)c1`: -0.3% (inactive).
The same measure, in the same setting: next, `CCOC(=O)c1ccc(N=C2SC(C(=O)NC)CC(=O)N2Cc2ccc(F)cc2)cc1` (stereo not given): 0.9% (inactive); `O=C1NC(=Nc2ccccc2)/C(=C/c2ccco2)S1`: 47.9% (inactive).
In the case of `CC(C)CNS(=O)(=O)c1cc(C(=O)N2CCOCC2)c(Cl)cc1Cl`, the inhibition (at 20 µM) is 1.1% (inactive).
Same read-out and setting: as for `c1ccc(Cn2c[n+](Cc3ccccc3)cn2)cc1`, the figure is -1.5% (inactive); as for `COc1cc(/C=C2\C(=N)N3N=CSC3=NC2=O)ccc1OS(=O)(=O)c1ccccc1`, 10% (inactive).
Still for that read-out and setting: as for `Cn1c(SCC(=O)Nc2ccc3c(c2)OCCO3)nnc1C1CC1`, the figure is 0.2% (inactive).
On to `CCC12CN3CCN(CC(C3)/C1=N\NC(=O)c1ccc(F)cc1)C2`, for which the inhibition (at 20 µM) is 0.1% (inactive).
`O=C1Nc2ccccc2OC1CC(=O)N1CCCC1` (stereo not given): the inhibition (at 20 µM) was -2.7% (inactive).
The same measure, in the same setting: as for `CCOC(=O)C1=NOC(CNC(=O)c2c(-c3ccccc3Cl)noc2C)C1` (stereo not given), the figure is 0.6% (inactive); as for `COc1ccc2nc3cc(Cl)ccc3c(C#N)c2c1`, 3.4% (inactive).
`COC(=O)Cc1cccc2c(=O)c3ccccc3oc12`: the inhibition (at 20 µM) is -2% (inactive).
Same read-out and setting: as for `CCC(C(=O)OCCOCCN(CC)CC)c1ccccc1` (stereo not given), the figure is -1.7% (inactive); as for `Cc1cccc(Oc2cc([N+](=O)[O-])cc3c2C(=O)Nc2ccccc2O3)c1`, 46.8% (inactive).
Same read-out and setting: as for `COCc1cc(C)n(CC(=O)Nc2c(C)cccc2C)c(=O)c1C#N`, the figure is 0.1% (inactive); as for `COC(=O)c1ccc2c(c1)C(C)(C)C(/C=C/c1ccc(O)cc1)=[N+]2C`, 111% (active); as for `COc1ccc(Cc2nc3ccccc3[nH]c2=O)cc1`, -2.8% (inactive).
Still for that read-out and setting: next, `COc1ccccc1NS(=O)(=O)c1cccc(NC(=O)Nc2ccccc2)c1`: 1.4% (inactive).
Turning to `O=C(NC(=S)Nc1ccc(CN2CCCCC2)cc1)c1ccco1`, the inhibition (at 20 µM) was 0.8% (inactive).
As to `COc1ccccc1N1C(=O)c2cccc3c(N(C)CCO)ccc(c23)C1=O`, the inhibition was 64% (active) (at 20 µM) and 61.6% under setting [1].
Consider `Cc1ccccc1-n1cc(CNCc2c(C(=O)N(C)C)nc3ccc(Cl)cn23)cn1`, for which the inhibition (at 20 µM) is -1.3% (inactive).
For `Cc1cc2nc3s/c(=C/c4ccc(-c5ccccc5C(=O)O)o4)c(=O)n3c2cc1C`, the inhibition (at 20 µM) was 116% (active) and the inhibition under setting [1] was 108%.
Consider `COC(=O)c1cc(N2CCN(C)CC2)nc2ccccc12`, for which, under “at 20 µM”, the inhibition is 114% (active).
With `COc1c(Br)cc(Br)cc1/C=N/NC(=O)c1ccncc1`, the inhibition (at 20 µM) was -1% (inactive).
On the same count and under the same terms, as for `CC(CCc1ccccc1)NC(=O)CSc1cccc[n+]1[O-]` (stereo not given), the figure is 2.5% (inactive); as for `C#CCSc1nc(-c2ccccc2)cc(C(F)(F)F)c1C#N`, -0.2% (inactive).
On the same count and under the same terms, as for `COc1cccc(OC)c1C(=O)Oc1ccc2c(c1)O/C(=C\c1ccncc1)C2=O`, the figure is 3.9% (inactive); as for `CC(CCC(=O)O)C1CC[C@H]2C3CCC4CC(=O)CCC4(C)[C@H]3CC(=O)C12C` (stereo not given in full), -1.2% (inactive).
Still for that read-out and setting: next, `CCCCC1=CC2=CC(=O)C(C)(OC(=O)C3CCCC3)C(=O)C2=CO1` (stereo not given): 68.3% (active).
As to `CN1CC2([N+](=O)[O-])CC=C(OCCO)C([N+](=O)[O-])(C1)C2` (stereo not given), for the setting “at 20 µM”, the inhibition was 0.4% (inactive).
On the same count and under the same terms, next, `CCOC(=O)c1c(/N=C/C2=C(O)CC(C)(C)CC2=O)sc(C)c1C`: 1.6% (inactive); `Cc1cc(C)c(N=Cc2c(O)n(-c3nccs3)c(=O)c3ccccc23)c(C)c1`: 0.6% (inactive).
For `Cc1ccc(Cc2c(C)[nH]c(=S)[nH]c2=O)cc1`, the inhibition (at 20 µM) is 0.1% (inactive).
`CS(=O)(=O)C1=NSC2=NC(=O)/C(=C\c3cccn3-c3ccccc3Cl)C(=N)N21`: the inhibition (at 20 µM) is 78.5% (active).
For `COc1ccc(/C=C2\SC(c3ccc(C)cc3)=NC2=O)cc1OC`, the inhibition (at 20 µM) was 97.6% (active) and the inhibition under setting [1] was determined as 176%.
Take `CCOc1ccc(-n2cnnn2)cc1S(=O)(=O)NC1CC1`: the inhibition (at 20 µM) is 0.2% (inactive).
For `CC(NCCc1ccc(S(N)(=O)=O)cc1)C(=O)NCCc1ccc(F)cc1` (stereo not given), the inhibition (at 20 µM) is 0.6% (inactive).
Same read-out and setting: as for `O=C(Nc1sc2c(c1C(=O)O)CCC2)c1ccccc1`, the figure is 12.1% (inactive); as for `O=C(O)c1cccc(-c2ccc(/C=N/n3cnnc3)o2)c1`, 1.6% (inactive).
For `Cc1ccsc1/C=C/C1=Cc2c(sc(NC(=O)CSc3n[nH]c(N)n3)c2C#N)C(C)(C)C1`, the inhibition (at 20 µM) is 2.6% (inactive).
Still for that read-out and setting: next, `COc1cccc(NC(=O)N2CCC(NC(=O)C(Cc3ccccc3F)NC(C)=O)CC2)c1` (stereo not given): -0.5% (inactive); `O=C(Nc1cccc(Cl)c1)c1cc(N=Nc2ccc([N+](=O)[O-])cc2Cl)ccc1O`: 52.8% (active).
Same read-out and setting: next, `CCOC(=O)c1c(C)[nH]c(C(=O)COC(=O)CCSc2ccccc2)c1C`: 0.3% (inactive); `O=C(O)CN1C(=O)/C(=C/c2ccc(N3CCCCC3)o2)SC1=S`: 7.4% (inactive).
Turning to `CCCn1nc([N+](=O)[O-])c(C(C#N)c2nc3ccccc3s2)c(Cl)c1=O` (stereo not given), the inhibition is 52.4% (inactive) (at 20 µM) and 39.3% under setting [1].
For `O=C(O)/C=C\C(=O)Nc1ccccc1C(=O)NCc1ccccc1`, the inhibition (at 20 µM) was -0.8% (inactive).
The same measure, in the same setting: next, `Cc1cc(Cc2ccc(N)c(C)c2)ccc1N`: -1.4% (inactive); `O=C(NC(=S)Nc1ccccc1[N+](=O)[O-])c1ccccc1`: -2.2% (inactive).
On to `O=C(CCl)Nc1nc(-c2ccco2)c(-c2ccco2)s1`, for which, where the note is “at 20 µM”, the inhibition was 64.5% (active).
As for `O=[N+]([O-])c1cc(/C=N\Nc2nccs2)ccc1O`, the inhibition (at 20 µM) was 71.1% (active).
`COc1ccccc1N1C(=O)C2C(C(=O)c3ccccc3)=NN(c3ccc(C)cc3)C2C1=O` (stereo not given): the inhibition runs as follows: (at 20 µM) 85.1% (active); under setting [1], 102%.
Take `Cc1nc(NC2CCCCC2)c2nnn(Cc3ccccc3Cl)c2n1`: the inhibition (at 20 µM) was 0.5% (inactive).
Regarding `O=C(/C=C/c1ccco1)Nc1cccc(NC(=O)/C=C/c2ccco2)n1`, the inhibition (at 20 µM) is 93.3% (inactive) and the inhibition under setting [1] came to 1.5%.
Taken in the same sequence, the figures for `O=C(O)CC/C(=C\c1cccc(NC(=O)c2ccccc2Cl)c1)c1nc2ccccc2s1` were 64.7% (inactive) and 17.1%.
Take `CC1=CC2=NC(=O)/C(=C\c3cc(C)n(-c4ccccc4F)c3C)C(=N)N2O1`: under “at 20 µM”, the inhibition is 3.2% (inactive).
Regarding `CC1=C(C(=O)Nc2ccccn2)C(c2ccccc2)n2ncnc2N1` (stereo not given), under “at 20 µM”, the inhibition was -2.7% (inactive).
The same measure, in the same setting: next, `O=C(O)CCCN1C(=O)/C(=C/c2ccncc2)SC1=S`: -0.7% (inactive).
Same read-out and setting: next, `Cc1c2ccccc2nc2c(F)c(NC(C)C)c(F)c(F)c12`: 36.2% (inactive); `COC(=O)N=Nc1c(O)[nH]c2ccc(Br)cc12`: -0.3% (inactive); `Cc1[nH]n(-c2ccccc2)c(=O)c1/C=C1/C=c2ccccc2=N1`: -2.5% (inactive).

A word on the inhibition: it is the relative decrease from the control value, in per cent.
